This passage reports growth results from PubChem BioAssay (NCI).

Compounds without any hit were thinned out: in the full panel of roughly 83,000, 20% have a hit.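 Results are percent growth after 48 hours of single-concentration exposure. 100 means growth as in untreated cells, lower positive values show inhibition; negative values down to -100 show cell death.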 Unmarked numbers belong to inactive results. Calls of active or inactive are those of the source. Rule for the calls: active = growth percent below 10; inactive = the rest.

Test systems include T-47D breast; BT-549 breast; MDA-MB-435 melanoma; SW-620 colon; MCF7 breast; HCT-116 colon; HCC-2998 colon; KM12 colon; MDA-MB-468 breast.
Common to all, as to assay: NCI-60 one-dose screen, 48 h (100 = growth as untreated, 0 = no growth, -100 = all killed)
What all share (conditions): 10 µM

On to `O=C(c1ccc(Cl)cc1)C1[C@H](c2ccc(Br)cc2)[C@@H](c2ccccc2)NC12C(=O)Nc1ccc(Br)cc12` (some centres undefined), for which the growth in the experiment with T-47D breast is -54% (active); with BT-549 breast it was -73.3% (active); with MDA-MB-435 melanoma it was -88.8% (active); with SW-620 colon, -71.6% (active); with MCF7 breast, -43.3% (active); in the experiment with HCT-116 colon it was 1.39% (active). Besides, the values for the growth in the experiment with HCC-2998 colon and in the experiment on KM12 colon were -98.5% (active) and -50.8% (active), respectively.

Take `Nc1nc2c(F)c(F)c(F)c(F)c2s1`: the growth was 91.3% in the experiment with T-47D breast; 105% in the experiment with BT-549 breast; 101% with MDA-MB-435 melanoma; 106% in the experiment with SW-620 colon; 93.7% with MCF7 breast; 113% with HCT-116 colon. Also, the growth with HCC-2998 colon was 116%; in the experiment with KM12 colon, 99.9%.

For `O=C(CSc1nnc(-c2c[nH]c3ccccc23)n1-c1ccccc1)c1ccc(Cl)cc1`, the growth with T-47D breast is 54.6%; in the experiment on BT-549 breast it was 69.8%; with MDA-MB-435 melanoma it was 79.2%; in the experiment with SW-620 colon it was 70.3%; in the experiment with MCF7 breast it was 38.4%; in the experiment on HCT-116 colon, 45.7%. For the same molecule, the growth was 78.1% with HCC-2998 colon and 78.7% in the experiment with KM12 colon.

On to `CO[C@H]1CSS[C@@H]1Cn1nc(-c2ccc(Oc3ccccc3)cc2)c2c(N)ncnc21`, for which the growth was 2.61% (active) with T-47D breast; 4.49% (active) with BT-549 breast; -46.5% (active) in the experiment with MDA-MB-435 melanoma; 66.4% with SW-620 colon; 10.2% in the experiment on MCF7 breast; 7.35% (active) in the experiment on HCT-116 colon. In addition, the growth with HCC-2998 colon was 14%; with KM12 colon it was 17.5%.

Consider `O=C(Nc1nc2ccc([N+](=O)[O-])cc2s1)Nc1ccccc1I`, for which the growth in the experiment on T-47D breast was -16.7% (active); with BT-549 breast it was -18.9% (active); with MDA-MB-435 melanoma, -7.59% (active); in the experiment on SW-620 colon, 7.65% (active); in the experiment with MCF7 breast it was -13.9% (active); with HCT-116 colon, -18.8% (active). Also, the growth in the experiment on HCC-2998 colon is 4.48% (active); in the experiment with KM12 colon it was 2.86% (active); in the experiment with MDA-MB-468 breast, -25.8% (active).

As for `CC(=O)NS(=O)(=O)c1ccc(NC(=O)CSC2=NC(c3ccccc3)C(C(C)=O)=C(C)N2)cc1` (centres undefined), the growth with T-47D breast is 99.7%; with BT-549 breast it was 116%; in the experiment on MDA-MB-435 melanoma, 104%; in the experiment with SW-620 colon, 106%; with MCF7 breast, 95.2%; with HCT-116 colon, 102%. Further, the growth with HCC-2998 colon was 108%; in the experiment on KM12 colon, 104%; in the experiment with MDA-MB-468 breast it was 110%.

Turning to `C=CCn1c(SCC(=O)Nc2ccc(C(=O)/C=C/c3ccccc3)cc2)nnc1-c1c[nH]c2ccccc12`, the growth with T-47D breast is 20.8%; in the experiment on BT-549 breast it was 45.6%; in the experiment on MDA-MB-435 melanoma it was -13.5% (active); with SW-620 colon it was -28.2% (active); in the experiment on MCF7 breast, -67.7% (active); with HCT-116 colon, -52.4% (active). Moreover, the results for the growth with HCC-2998 colon, in the experiment with KM12 colon and with MDA-MB-468 breast were -69.4% (active), 6.81% (active) and -7.8% (active), respectively.

Take `COC[C@@H](CC(C)C)N=C1NC(=O)/C(=C/c2ccc3ncsc3c2)N1`: the growth in the experiment with T-47D breast is -7.77% (active); in the experiment on BT-549 breast, -10.9% (active); in the experiment with MDA-MB-435 melanoma, 12.7%; with SW-620 colon, 5.92% (active); in the experiment with MCF7 breast it was -17.7% (active); in the experiment on HCT-116 colon, 19.2%. Also, the growth in the experiment on HCC-2998 colon was 15.5%; with KM12 colon it was 21%.

For the molecule `COc1ccc(-c2cc(C(=O)N=Nc3c(O)[nH]c4ccc(F)cc34)c3ccccc3n2)cc1`, the growth with T-47D breast is 75.9%; in the experiment on BT-549 breast, 86.3%; in the experiment with MDA-MB-435 melanoma, 65.2%; with SW-620 colon it was 41.1%; with MCF7 breast, 23.6%; in the experiment on HCT-116 colon it was 39.7%. For the same molecule, the growth was 91.1% in the experiment on HCC-2998 colon and 81.3% in the experiment with KM12 colon.

`O=C(NO)c1ccc(CNC(=O)[C@H]2Cc3c([nH]c4ccccc34)[C@H](c3ccccc3)N2)cc1`: the growth in the experiment on T-47D breast is -17.7% (active); with BT-549 breast, 55.4%; in the experiment on MDA-MB-435 melanoma, 5.21% (active); in the experiment on SW-620 colon, -43.7% (active); with MCF7 breast, 14.4%; with HCT-116 colon, 10.1%. For the same molecule, the growth in the experiment with HCC-2998 colon is 16.9%; in the experiment on KM12 colon, 31.1%; in the experiment on MDA-MB-468 breast it was -6.19% (active).

With `C=C(C)[C@@H]1CC[C@]2(C(=O)OC)CC[C@]3(C)[C@H](CC[C@@H]4[C@@]5(C)CC[C@H](N)C(C)(C)[C@@H]5CC[C@]43C)[C@@H]12`, the growth with T-47D breast was -73.3% (active); in the experiment with BT-549 breast, -63.6% (active); in the experiment with MDA-MB-435 melanoma it was -97% (active); with SW-620 colon, -75.6% (active); in the experiment with MCF7 breast, -85.4% (active); in the experiment on HCT-116 colon it was -98.3% (active). The growth in the experiment on HCC-2998 colon is -93.6% (active); in the experiment with KM12 colon, -82.3% (active); in the experiment on MDA-MB-468 breast it was -97.2% (active).

For `COc1ccc2nc(Cl)c(-c3cc(-c4ccccc4)nc(=O)[nH]3)cc2c1`, the growth was 37.8% in the experiment on T-47D breast; 38.9% in the experiment with BT-549 breast; 75.9% with MDA-MB-435 melanoma; 11.1% with SW-620 colon; 10.2% in the experiment on MCF7 breast; 9.44% (active) in the experiment on HCT-116 colon. In addition, the figures for the growth in the experiment with HCC-2998 colon, with KM12 colon and with MDA-MB-468 breast were 84.9%, 18.3% and 28.5%, respectively.

In the case of `Cc1ccc(/C=C(\C#N)n2nnc3c(F)cccc32)cc1`, the growth in the experiment with T-47D breast was 24.5%; in the experiment with BT-549 breast, -13.4% (active); with MDA-MB-435 melanoma, 8.1% (active); with SW-620 colon it was 14%; in the experiment with MCF7 breast, 8.62% (active); in the experiment with HCT-116 colon, 27%. For the same molecule, the growth in the experiment on HCC-2998 colon was -20.1% (active); in the experiment with KM12 colon it was -1.08% (active); in the experiment on MDA-MB-468 breast, 37.8%.

Turning to `O=C(N=Nc1c(O)[nH]c2ccc(Br)cc12)c1ccc2nc(-c3ccccc3)[nH]c2c1`, the growth was -67.4% (active) in the experiment with T-47D breast; -71% (active) in the experiment with BT-549 breast; -88.9% (active) in the experiment on MDA-MB-435 melanoma; -60% (active) in the experiment on SW-620 colon; -53.4% (active) in the experiment on MCF7 breast; -28.3% (active) in the experiment with HCT-116 colon. Besides, the values for the growth in the experiment with HCC-2998 colon, in the experiment with KM12 colon and with MDA-MB-468 breast were -78% (active), 2.92% (active) and -85.8% (active), respectively.

For the molecule `C=CC(=O)Nc1ccc(C(=O)/C=C/c2ccc(N(C)CCF)cc2)c(O)c1`, the growth in the experiment with T-47D breast is 5.88% (active); in the experiment on BT-549 breast, -65% (active); with MDA-MB-435 melanoma, -46.7% (active); with SW-620 colon it was 5.99% (active); in the experiment with MCF7 breast, -19.5% (active); with HCT-116 colon, -66.2% (active). Further, the growth was -78.4% (active) in the experiment on HCC-2998 colon, -82.6% (active) in the experiment on KM12 colon and -73.6% (active) in the experiment with MDA-MB-468 breast.
